# From PubChem BioAssay (NCATS)
# Records with an inconclusive call do not appear. Calls of active or inactive are those of the source. The call rests on the fitted dose curve; in most records, active means well fitted cell-killing curve with a large enough effect; inconclusive means small, poorly fitted or top-dose-only effect; inactive means flat fitted curve, though single readings scatter.
# Test: qHTS assay to identify small molecule inhibitors of chordoma cells - UCH-2 (AID 1259356)
# Conditions: UCH-2 chordoma viability, CellTiter-Glo ATP luminescence, 48 h; series mostly up to 46.1 µM; activity change, negative = inhibition: at the top concentration
# Text: NIH Chemical Genomics Center [NCGC]
# Chordoma is a rare and slow growing tumor that can occur anywhere along the spine, from the base of the skull to the tailbone. Current treatment options for chordoma is surgery and radiation therapy for those who are not candidates for surgery. But chordomas tend to return in the same location or surrounding areas of the original tumor after surgery and/or radiation. Chemotherapy can slow down the progression of the tumor. As chordoma is slow growing, the general cytotoxic agents that kill fast growing cells are ineffective, and some patients have been reported to respond to molecularly targeted drugs.
# NCATS Pharmaceutical Collection (NPC) containing approximately 3000 clinically approved and investigational drugs were used to screen at 15 concentrations in a chordoma cell lines, UCH-2, to identify small molecule compounds that can inhibit chordoma cell growth.
# NCGC Assay Protocol Summary:
# Human chordoma cell line UCH-2 was dispensed at 800 per well in 4uL of culture medium into white solid bottom 1536-well plates (Corning Life Sciences, Corning, NY) using a Multidrop Combi (Thermo Scientific, Waltham, MA) dispenser. The assay plates were incubated at 37 C and 5% CO2 for an overnight, and then 23nL of compounds dissolved in DMSO and positive control were transferred using a Pintool station (Wako, San Diego, CA). Compound treatment was followed by the addition of 1uL of the combination compounds (1uM Auranofin, 500nM each of Camptothecin, Doxorubicin, Rubitecan, and Topotecan) and assay medium to each well of the assay plates using Flying Reagent Dispenser (FRD, Aurora Discovery, San Diego, CA). The assay plates were incubated at 37 C and 5% CO2 for 48hr. Then 5uL of CellTiter-Glo reagent (Promega Corporation, Madison, WI) was added to each well of the assay plates using FRD. After 30min incubation at room temperature, the luminescence signal was quantified using a ViewLux plate reader (PerkinElmer, Shelton, CT).
# On the % scale 0 is the no-effect control and ±100 the full control effect.
SMILES,"activity change, negative = inhibition",outcome
Cc1cc2c(C(C)C)c(O)c(O)c(C=O)c2c(O)c1-c1c(C)cc2c(C(C)C)c(O)c(O)c(C=O)c2c1O,-11.4% (inactive),
Nc1nc2ccc(OC(F)(F)F)cc2s1,-17.1% (inactive),
NNCCc1ccccc1,4.65% [at 20.6 µM] (inactive),
CC(C)NCC(O)COc1ccc(COCCOC(C)C)cc1 (stereo not given),10.8% (inactive),
Clc1ccc(Nc2nnc(Cc3ccncc3)c3ccccc23)cc1,2.93% (inactive),
CCOC(=O)C1=C[C@]2(CC)CCCN3CCc4c(n1c1ccccc41)[C@@H]32,,inactive
NS(=O)(=O)c1cc2c(cc1Cl)NC=NS2(=O)=O,0.827% (inactive),
Cc1ccccc1C(OCCN(C)C)c1ccccc1 (stereo not given),2.36% (inactive),
O=C1CCc2cc(OCCCCc3nnnn3C3CCCCC3)ccc2N1,1.02% (inactive),
CCN(CC)CCCC(C)Nc1ccnc2cc(Cl)ccc12 (stereo not given),5.81% (inactive),
NC[C@H](O)c1ccc(O)c(O)c1,-1.7% (inactive),
Nc1ccc(S(=O)(=O)Nc2ccnn2-c2ccccc2)cc1,9.1% [at 20.6 µM] (inactive),
c1ccc([C@H]2CN3CCSC3=N2)cc1,6.52% (inactive),
N#Cc1ccc(C(c2ccc(C#N)cc2)n2cncn2)cc1,13% [at 20.6 µM] (inactive),
CCC(C)n1ncn(-c2ccc(N3CCN(c4ccc(OC[C@H]5CO[C@](Cn6cncn6)(c6ccc(Cl)cc6Cl)O5)cc4)CC3)cc2)c1=O (stereo not given in full),-3.03% (inactive),
OC(CN1CCC(Cc2ccc(F)cc2)CC1)c1ccc(Cl)cc1 (stereo not given),4.46% (inactive),
CC(=O)Oc1ccccc1C(=O)O,2.8% (inactive),
CCn1cc(C(=O)O)c(=O)c2cc(F)c(N3CCNC(C)C3)c(F)c21 (stereo not given),2.72% (inactive),
O=c1[nH]cnc2[nH]ncc12,1.87% (inactive),
N[C@@H]1CONC1=O,-2.51% (inactive),

SMILES,"activity change, negative = inhibition",outcome
Oc1ccc(C2CNCCc3c2cc(O)c(O)c3Cl)cc1 (stereo not given),-1.02% (inactive),
Cc1c(C)c2c(c(C)c1O)CCC(C)(COc1ccc(CC3SC(=O)NC3=O)cc1)O2 (stereo not given),4.69% (inactive),
CCCc1nn(C)c2c(=O)[nH]c(-c3cc(S(=O)(=O)N4CCN(C)CC4)ccc3OCC)nc12,15.7% (inactive),
CN1CCN(CCCN2c3ccccc3Sc3ccc(C(F)(F)F)cc32)CC1,-4.11% (inactive),
CCc1ccc(CCOc2ccc(CC3SC(=O)NC3=O)cc2)nc1 (stereo not given),-7.17% (inactive),
NC(N)=NC(=O)c1nc(Cl)c(N)nc1N,0.459% (inactive),
O=NN(CCCl)C(=O)NCCCl,-0.964% (inactive),
CCCC(CCC)C(=O)O,3.78% (inactive),
Clc1cccc(Cl)c1NC1=NCCN1,6.7% (inactive),
OC(CCN1CCCCC1)(c1ccccc1)C1CC2C=CC1C2 (stereo not given),1.54% (inactive),
Cc1oncc1C(=O)Nc1ccc(C(F)(F)F)cc1,-1.69% [at 20.6 µM] (inactive),
Cc1cn[nH]c1,3.88% (inactive),
O=c1n(CCCN2CCN(c3cccc(Cl)c3)CC2)nc2ccccn12,1.74% [at 20.6 µM] (inactive),
NC(=O)c1cnccn1,1.25% (inactive),
Cc1cnc(NC(=O)C2=C(O)c3ccccc3S(=O)(=O)N2C)s1,3.07% (inactive),
N=c1nc(N2CCCCC2)cc(N)n1O,3.53% (inactive),
CCCc1nc2c(C)cc(-c3nc4ccccc4n3C)cc2n1Cc1ccc(-c2ccccc2C(=O)O)cc1,11.2% (inactive),
NCCc1ccc(O)c(O)c1,6.98% (inactive),
NCCCC(N)(C(=O)O)C(F)F (stereo not given),16.9% (inactive),
O=C(O)COCCN1CCN(C(c2ccccc2)c2ccc(Cl)cc2)CC1 (stereo not given),-1.42% [at 20.6 µM] (inactive),
